The source made the active and inactive calls. Unless noted, no rule for the calls is given here.
Experiments:
[1] = A549 cell viability effects, profiling panel, calcein-AM fluorescence, 48 h, basal (AID 1162); details: higher = more signal; also: test concentration not given here
[2] = adipocyte viability effects, profiling panel, cell-based, 3T3-L1 adipocytes, calcein-AM fluorescence, 48 h, basal (AID 1163); details: 3T3-L1 adipocytes viability, higher = more signal; also: test concentration not given here
[3] = HepG2 cell viability effects, profiling panel, calcein-AM fluorescence, 48 h, basal (AID 1164); details: higher = more signal; also: test concentration not given here
[4] = MM1S cell viability effects, profiling panel, calcein-AM fluorescence, 48 h, basal (AID 1165); details: higher = more signal;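 also: viability of MM1S multiple myeloma cells under basal unstimulated conditions; test concentration not given here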
[5] = basal RPMI8226 viability, no added stimulus, profiling panel, cell-based, calcein-AM fluorescence, 48 h, PK04 Diversity Set (AID 1166); details: RPMI8226 myeloma viability, higher = more signal;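 also: cells grown under basal conditions without added stimulus; test concentration not given here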
[6] = basal HepG2 mitochondrial membrane potential changes, profiling panel, cell-based, JC-1 fluorescence, 24 h, 100 nL compound (AID 1167); details: higher = more signal; also: test concentration not given here
[7] = basal 3T3-L1 adipocyte mitochondrial potential changes, profiling panel, cell-based, JC-1 fluorescence, 3T3-L1 adipocytes, 24 h, 100 nL compound (AID 1168); details: JC-1 mitochondrial fluorescence, higher = more signal, called active from +8 up or from −8 down; also: test concentration not given here
[8] = basal RPMI8226 mitochondrial membrane potential changes, profiling panel, cell-based, JC-1 fluorescence, 24 h, 100 nL compound (AID 1169); details: RPMI8226 myeloma, JC-1 mitochondrial potential fluorescence, higher = more signal; also: test concentration not given here
[9] = basal MM1S mitochondrial membrane potential changes, profiling panel, cell-based, JC-1 fluorescence, 24 h, 100 nL compound (AID 1170); details: higher = more signal; also: test concentration not given here
[10] = A549 lung cancer cell viability effects, profiling panel, resazurin fluorescence, 24 h, PK04 Diversity Set (AID 1171); details: higher = more signal, called active from +8 up or from −8 down; also: test concentration not given here
[11] = HepG2 liver cancer cell viability effects, profiling panel, resazurin fluorescence, 24 h, PK04 Diversity Set (AID 1172); details: higher = more signal; also: test concentration not given here
[12] = basal S. cerevisiae growth modulation, no modifier, primary screen, OD600, strain BY4716, 24 h, basal condition (AID 1173); details: OD600, 24 h, higher = more signal, called active from +8 up or from −8 down
[13] = MM1S myeloma cell viability, profiling panel, resazurin fluorescence, basal, 24 h, PK04 Diversity Set (AID 1174); details: higher = more signal, called active from +8 up or from −8 down;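 also: MM1S multiple myeloma cell line; test concentration not given here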
[14] = biological target: Dihydroorotate dehydrogenase (quinone), mitochondrial (Plasmodium falciparum (isolate 3D7)) (UniProt Q08210); assay: PfDHODH enzyme inhibitors, primary screen, biochemical, C-terminal His tag, absorbance 600 nm (AID 1175); details: DCIP absorbance 600 nm, higher = more signal, called active from +8 up or from −8 down;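 also: recombinant parasite enzyme with a five histidine tag at its C terminus; test concentration not given here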
Sequence of Dihydroorotate dehydrogenase (quinone), mitochondrial (Plasmodium falciparum (isolate 3D7)) (Q08210 whole entry, looked up): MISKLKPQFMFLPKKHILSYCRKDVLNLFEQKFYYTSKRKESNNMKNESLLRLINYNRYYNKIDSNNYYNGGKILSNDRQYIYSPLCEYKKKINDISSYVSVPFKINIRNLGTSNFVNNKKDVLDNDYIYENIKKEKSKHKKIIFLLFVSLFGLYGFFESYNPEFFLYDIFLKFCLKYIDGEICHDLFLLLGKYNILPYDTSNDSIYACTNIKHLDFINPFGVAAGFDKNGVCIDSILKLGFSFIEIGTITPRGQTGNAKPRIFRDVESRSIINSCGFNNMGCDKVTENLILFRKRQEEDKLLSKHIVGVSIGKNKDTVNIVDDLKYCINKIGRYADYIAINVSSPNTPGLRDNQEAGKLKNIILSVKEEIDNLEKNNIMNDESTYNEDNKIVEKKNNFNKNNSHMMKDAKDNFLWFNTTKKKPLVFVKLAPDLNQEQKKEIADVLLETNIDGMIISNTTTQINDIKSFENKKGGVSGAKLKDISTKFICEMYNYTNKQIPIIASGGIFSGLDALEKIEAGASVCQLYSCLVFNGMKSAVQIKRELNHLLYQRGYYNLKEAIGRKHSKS

[15] = P. aeruginosa biofilm formation inhibitors, primary screen, strain PAO1, LB-PBS medium, absorbance 600 nm (AID 1176); also: test concentration not given here; details: P. aeruginosa PAO1 growth/biofilm, A600, 12 h; higher = more signal
[16] = S. cerevisiae RM11-1a growth modifiers, primary screen, strain RM11-1a, OD600, basal, 24 h (AID 1177); details: OD600, 24 h, higher = more signal, called active from +8 up or from −8 down;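 also: cultures grown under basal conditions with no added stressor; test concentration not given here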
[17] = E. coli acrAB mutant growth effects, primary screen, E. coli filamentation inducers, strain DRC39, OD650, 24 h (AID 1178); details: higher = more signal, called active from +8 up or from −8 down;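 also: growth measured as culture turbidity by optical density at 650 nm; test concentration not given here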
[18] = E. coli acrAB mutant growth effects, primary screen, E. coli filamentation inducers, strain DRC39, OD650, 48 h (AID 1179);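 also: screen aims at cell division blockers that make cells filament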; details: E. coli DRC39 delta-acrAB growth, higher = more signal, called active from +8 up or from −8 down
[19] = RPMI8226 myeloma cell viability, profiling panel, resazurin fluorescence, basal, 24 h, PK04 Diversity Set (AID 1180); details: higher = more signal;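 also: RPMI8826 multiple myeloma cell line at 5000 cells per well; test concentration not given here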
[20] = biological target: E3 ubiquitin-protein ligase XIAP (Homo sapiens) (UniProt P98170); assay: XIAP binders, primary screen, biophysical, small-molecule microarray, fluorescence 635 nm (AID 1181); details: small-molecule microarray binding, higher = more signal;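 also: score merges 667 nm emission and signal to noise over triplicate slides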
Sequence of E3 ubiquitin-protein ligase XIAP (Homo sapiens) (P98170 whole entry, looked up): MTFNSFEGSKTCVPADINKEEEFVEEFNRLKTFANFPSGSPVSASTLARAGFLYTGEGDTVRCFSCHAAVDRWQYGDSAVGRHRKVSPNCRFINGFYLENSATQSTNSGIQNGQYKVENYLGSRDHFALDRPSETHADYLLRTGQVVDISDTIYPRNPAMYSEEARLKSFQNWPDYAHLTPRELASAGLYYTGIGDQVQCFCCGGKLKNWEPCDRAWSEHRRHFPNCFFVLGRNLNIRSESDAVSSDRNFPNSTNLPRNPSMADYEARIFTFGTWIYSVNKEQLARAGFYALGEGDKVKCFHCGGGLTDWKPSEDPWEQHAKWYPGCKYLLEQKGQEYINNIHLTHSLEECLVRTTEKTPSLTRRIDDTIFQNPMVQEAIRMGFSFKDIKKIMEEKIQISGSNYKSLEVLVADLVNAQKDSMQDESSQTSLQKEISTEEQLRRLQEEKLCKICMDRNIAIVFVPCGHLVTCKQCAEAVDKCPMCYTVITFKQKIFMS

| Structure (SMILES) | z-score [1] | z-score [2] | z-score [3] | z-score [4] | z-score [5] | z-score [6] | z-score [7] | z-score [8] | z-score [9] | z-score [10] | z-score [11] | z-score [12] | z-score [13] | composite z-score [14] | z-score [15] | z-score [16] | z-score [17] | z-score [18] | z-score [19] | composite z-score [20] |
| --- | --- | --- | --- | --- | --- | --- | --- | --- | --- | --- | --- | --- | --- | --- | --- | --- | --- | --- | --- | --- |
| O=C1c2ccccc2[C@](Cc2ccccc2I)(C(=O)NCc2ccccc2)[C@H](c2ccc(CO)cc2)N1C1CCCCC1 | -0.475 | 1.03 | -0.36 | -2.3 | -1.99 | 1.36 | -0.424 (inactive) | 0.173 | 0.551 | 0.623 (inactive) | -0.176 | -0.453 (inactive) | 0.485 (inactive) | -0.567 (inactive) | 0.214 (inactive) | -0.871 (inactive) | 0.852 (inactive) | -0.14 (inactive) | 0.489 | 0.182 |
| COc1ccc([Si](C)(C)[C@H]2[C@H](CC(=O)N3Cc4ccccc4C[C@H]3CO)O[C@@]3(C(=O)N(Cc4cccc(N5CCCCC5=O)c4)c4ccccc43)[C@@H]2C)cc1 | -0.463 | 0.785 | -0.229 | -1.87 | -3.08 | -0.189 | -0.198 (inactive) | -1.07 | -1.46 | -0.646 (inactive) | -0.376 | -0.704 (inactive) | -2.39 (inactive) | -0.614 (inactive) | 1.42 (inactive) | 0.662 (inactive) | -0.235 (inactive) | -0.435 (inactive) | -1.74 | 0.208 |
| COc1ccc([Si](C)(C)[C@H]2[C@H](CCn3cc([C@H](O)c4ccccc4)nn3)O[C@@]3(C(=O)N(Cc4ccc(N5CCC5=O)cc4)c4ccccc43)[C@@H]2C)cc1 | 0.399 | 1.19 | -0.541 | -0.695 | -0.412 | 0.411 | -0.391 (inactive) | -0.445 | -0.202 | -0.869 (inactive) | -0.225 | 0.309 (inactive) | -0.771 (inactive) | 0.65 (inactive) | 0.401 (inactive) | 1.07 (inactive) | 0.0302 (inactive) | -0.422 (inactive) | -0.0897 | -0.022 |
| CC(C)N1CC=CC23O[C@@H]4C=CCCOC(=O)C4[C@H]2C(=O)N(CCO)[C@@H]3C1=O (stereo not given in full) | -0.555 | -0.0175 | -2.03 | 0.506 | 0.0275 | -0.333 | 0.5 (inactive) | 1 | 0.862 | 1.06 (inactive) | 1.74 | -0.913 (inactive) | 0.839 (inactive) | -2.29 (inactive) | 0.525 (inactive) | -0.199 (inactive) | -0.141 (inactive) | -0.327 (inactive) | 0.475 | -0.251 |
| O=C1OCC=C[C@H]2OC34C=CCN(Cn5nnc6ccccc65)C(=O)[C@H]3N(CCCCCCO)C(=O)[C@@H]4[C@@H]12 (stereo not given in full) | -0.4 | 0.352 | 0.226 | 1.15 | 0.447 | -0.688 | -0.0324 (inactive) | -0.638 | -0.467 | -0.402 (inactive) | -0.214 | -0.344 (inactive) | 0.0473 (inactive) | -1.32 (inactive) | 0.481 (inactive) | -0.91 (inactive) | 0.239 (inactive) | 0.163 (inactive) | -0.134 | 0.233 |
| COCCOC(=O)N1C(=O)[C@@]2(c3cc(C#CC4=CCCCC4)ccc31)[C@H](c1ccc(O)cc1)N1[C@H](c3ccccc3)[C@H](c3ccccc3)OC(=O)[C@H]1[C@@H]2C(=O)Nc1nc2ccccc2s1 | -0.0695 | -0.898 | 0.0669 | -1.01 | -1.65 | -2.79 | -0.451 (inactive) | -0.941 | -0.887 | -0.304 (inactive) | -0.477 | 0.175 (inactive) | 0.0007 (inactive) | -0.399 (inactive) | 1.44 (inactive) | 0.297 (inactive) | -0.61 (inactive) | 0.0717 (inactive) | -0.0867 | 0.0114 |
| COc1cc2c(cc1OC)CN(C(=O)[C@H]1[C@@H]3C(=O)O[C@@H](c4ccccc4)[C@@H](c4ccccc4)N3[C@@H](c3ccc(OCCO)cc3)[C@]13C(=O)Nc1ccc(C#CC4(O)CCCCCC4)cc13)CC2 | 0.943 | 0.0483 | 1.17 | 0.217 | 0.0846 | -0.871 | 0.568 (inactive) | -0.338 | -0.852 | -0.354 (inactive) | 0.0686 | 1.19 (inactive) | 0.122 (inactive) | -0.143 (inactive) | 2.91 (inactive) | 3.28 (inactive) | 0.457 (inactive) | 1.25 (inactive) | 0.378 | -0.0011 |
| CCOC(=O)[C@@H]1[C@@H]2C(=O)N(CC)C(=O)[C@@H]2C[C@@H]1Sc1ccccc1 | -0.992 | -1.04 | -0.971 | -0.223 | -0.0967 | -0.644 | 0.186 (inactive) | -0.28 | -1.29 | 1.06 (inactive) | 0.0632 | -0.325 (inactive) | -0.33 (inactive) | 0.917 (inactive) | 0.257 (inactive) | 0.866 (inactive) | -0.638 (inactive) | -0.894 (inactive) | -0.458 | -0.127 |

From PubChem BioAssay
